# Many of the other results were omitted from the sample, so hits are more common in it than they were.
# CD40 NFkB inh – CD40 pathway inhibition in BL2 cells; BL2 NF-kB luciferase reporter, CD40L-induced, 4 h; 83,000 tested, 0.94% active; AID 1053188; inhibition, % at 10 µM;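 active = mean inhibition of at least 50% with a set share of replicates also reaching that level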;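 also: 0% = neutral control wells and 100% = IKK inhibitor VII at 50 µM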
# * marks the source's active call; other numbers are inactive results; [ ] = remark or other dose.
SMILES,CD40 NFkB inh
c1ccc(Cn2ccnc2)cc1,1
O=C(O)[C@@H]1[C@@H](CO)[C@@H]2Cn3c(ccc(-c4ccncc4)c3=O)[C@H]1N2C(=O)C1CCCCC1,5
O=C(Cc1ccncc1)N1CCCCN2[C@H](CO)[C@@H](c3ccc(C#Cc4ccccc4F)cc3)[C@H]2C1,1[25 µM]
Cc1ccc(OC(=O)N(C)C[C@H]2OCc3ccccc3-c3c(n(C)c4ccccc34)C(=O)N([C@H](C)CO)C[C@@H]2C)cc1,21[25 µM]
Cc1ccc(OC(=O)N(C)C[C@H]2OCc3ccccc3-c3c(n(C)c4ccccc34)C(=O)N([C@H](C)CO)C[C@H]2C)cc1,38[25 µM]
CN1C2CN(CC(F)(F)F)CC1C2c1ccc(Br)cc1 (stereo not given),-3
C=CCN1[C@@H]2CN(C(=O)NC(C)C)C[C@H]1C2c1ccc(Br)cc1 (stereo not given in full),0
COc1cccc(-c2ccc3n(c2=O)C[C@@H]2[C@@H](CO)[C@H](C(=O)O)[C@H]3N2Cc2ccccc2F)c1,-3[25 µM]
CC1=NNC(=O)C1Br (stereo not given),52*
CCN1CC2(COC(=O)c3ccccc3N3C(=O)CC(C)C3=O)CCC(OC)C34C5CC6C(OC)CC(O)(C5C6OC)C(O)(C(OC)C23)C14 (stereo not given),5[25 µM]
COc1cccc(-c2ccc([C@H]3[C@@H](CO)N4CCCCN(C(=O)Cc5ccncc5)C[C@H]34)cc2)c1,-4[25 µM]
COc1ccccc1CN1[C@H](CO)[C@@H](c2ccccc2)C12CN(C(=O)Cc1ccccc1)C2,15[25 µM]
COc1ccc(OC(=O)N(C)C[C@@H]2OCc3ccccc3-c3c(n(C)c4ccccc34)C(=O)N([C@H](C)CO)C[C@H]2C)cc1,13
CC1CC(C)CC(C)C(O)C(C#N)=CC=CCC(C2CCCC2C(=O)O)OC(=O)CC(O)C(C)C1 (stereo not given),94*
CCN(CC)CCOC1CCC2(C)C(=CCC3C4CCC(=O)C4(C)CCC32)C1 (stereo not given),-11[25 µM]
CC(=O)OCC12CC(OC(=O)CC(C)C)C(C)=CC1OC1C(O)C(OC(C)=O)C2(C)C12CO2 (stereo not given),65*
COc1ccc2[nH]c(C)c(CCNCc3cn(C)c4ccccc34)c2c1,25
O=C1NC(=O)c2c1c1c3ccccc3[nH]c1c1[nH]c3ccccc3c21,69*[25 µM]
CC1CCOC(=O)C=CC=CC(=O)OC2CC3OC4C5OC5(C)C(O)CC4(COC(=O)C1O)C2(C)C31CO1 (stereo not given),95*
CS(=O)(=O)N1C[C@@H]2N[C@H](C1)C2c1ccccc1 (stereo not given in full),-5
c1ccc(CC(c2ccccc2)N2CCCCC2)cc1 (stereo not given),-3[25 µM]
Cc1ccc(OC(=O)N(C)C[C@@H]2OCc3ccccc3-c3c(n(C)c4ccccc34)C(=O)N([C@@H](C)CO)C[C@H]2C)cc1,55*[25 µM]
FC(F)(F)CN1C[C@@H]2N[C@H](C1)C2c1ccc(Br)cc1 (stereo not given in full),2
CC(=O)N1C2CN(C)CC1C2c1ccc(Br)cc1 (stereo not given),-2
COC(=O)[C@H]1[C@H](CO)[C@H]2Cn3c(ccc(C4=CCCCC4)c3=O)[C@@H]1N2C(=O)Cc1ccccn1,-16[25 µM]
SMILES,CD40 NFkB inh
C[C@H]1CN([C@@H](C)CO)C(=O)CCCn2cc(nn2)CO[C@H]1CN(C)C(=O)Oc1cccc2ccccc12,-6[25 µM]
COC(=O)[C@@H]1[C@@H](CO)[C@@H]2Cn3c(ccc(-c4ccccc4)c3=O)[C@H]1N2S(=O)(=O)c1ccccc1C,19[25 µM]
O=C(O)[C@@H]1[C@@H](CO)[C@@H]2Cn3c(ccc(-c4ccncc4)c3=O)[C@H]1N2S(=O)(=O)c1ccccc1F,0[25 µM]
C=CCN1[C@@H]2CN(S(C)(=O)=O)C[C@H]1C2c1ccccc1 (stereo not given in full),-1
COc1cccc(-c2ccc([C@@H]3[C@@H](CO)N4CCCCN(C(=O)Cc5ccncc5)C[C@H]34)cc2)c1,1[25 µM]
C/C=C/c1ccc(C2[C@@H]3CN(C(=O)C4CCOCC4)C[C@H]2N3)cc1 (stereo not given in full),4[25 µM]
CC1OC(OC2CC(O)C3(CO)C4C(O)CC5(C)C(C6=CC(=O)OC6)CCC5(O)C4CCC3(O)C2)C(O)C(O)C1O (stereo not given),73*[25 µM]
CN(C)CC#Cc1ccc([C@@H]2[C@H]3CN(C(=O)Cc4ccccn4)CCCCN3[C@H]2CO)cc1,-16[25 µM]
O=C1/C(=C/c2ccccc2)C[C@@]2(O)C3Cc4ccc(O)c5c4[C@@]2(CCN3CC2CC2)[C@H]1O5,85*[25 µM]
COc1cc2cc(C(=O)N3CC(COS(C)(=O)=O)c4ccc(O)cc43)[nH]c2c(OC)c1OC (stereo not given),91*
FC(F)(F)CN1C[C@@H]2C(c3ccc(Br)cc3)[C@H](C1)N2CC1CC1 (stereo not given in full),-4

# Assay outcomes deposited in PubChem by Broad Institute.
